# Bioassay records from PubChem.
# HT1080-NT tox = kills 2HG-producing HT-1080-NT fibrosarcoma cells; AID 686970; HT-1080-NT fibrosarcoma viability, CellTiter-Glo ATP luminescence, 48 h; Potency, µM (highest dose often 46.1 µM), for inactives: top-dose activity, negative = less viability, hits mostly cytotoxic; 360,000 compounds, 1.6% hits;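 also: NT is the 2HG producing partner of a matched IDH1 knockdown line; 0% = DMSO-treated cells and -100% = media-only wells without cells; nearly all actives have a fitted effect of over 55% in size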
#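 Read-out is CellTiter-Glo luminescence after 10 minutes at room temperature, following 48 hours' compound treatment of HT-1080-NT cells (750 cells/well, RPMI, 5% FBS, 37 degrees C).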
# SW480 rereplic = induces DNA re-replication in SW480 colon adenocarcinoma cells; SW480 DNA re-replication, Hoechst DNA content imaging, 48 h; Potency, µM (top dose mostly 46.1 µM), without a hit: at the top dose re-replication activation, hits mostly activators; 340,000 compounds, 1.8% hits; also: % of control where 0% means no effect; nearly all actives have a fitted effect of over 55% in size
#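 Quantitative HTS format with DMSO vehicle controls; 48 hr drug incubation at 37 C, then 40 min Hoechst staining and scanning imager measurement at 405 nm excitation.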
# KB-3-1 cytotox = KB-3-1 parental cell cytotoxicity; KB-3-1 viability, CellTiter-Glo ATP luminescence, 72 h; Potency, µM (highest dose often 46.1 µM), hits mostly cytotoxic; 400,000 compounds, 1.4% hits; AID 1347075; also: % is scaled to controls: 0 for no effect and ±100 for the full control effect; nearly all actives have a fitted effect of over 60% in size
#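 Screening of KB-3-1 cells (DMEM, 10% FBS, phenol-red free) ran from lowest to highest compound concentration; after 72 h at 37 °C viability was read luminescently and curves fitted.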
# MCF10A rereplic = induces DNA re-replication in MCF 10a normal breast cells; MCF 10A DNA re-replication, Hoechst nuclear intensity, 48 h; Potency, µM (top dose mostly 46.1 µM), for the others: at the top dose activity, positive = re-replication, most hits filed as activators; 350,000 compounds, 2.9% hits; AID 624296; also: % of control where 0% means no effect; nearly all actives have a fitted effect of over 50% in size
# KB-V1 MDR tox = KB-V1 MDR subline cytotoxicity. KB-V1 MDR cells viability, CellTiter-Glo, 72 h. Potency, µM (doses to about 46.1 µM), usual class: cytotoxic. 400,000 compounds, 3.4% hits; also: % is scaled to controls: 0 for no effect and ±100 for the full control effect; nearly all actives have a fitted effect of over 60% in size
#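 KB-V1, DMEM (no phenol red) + 10% FBS; cpd pin-transferred, titration series; 72 h, 37 degrees C; CellTiter-Glo, luminescence. Data normalized, curve-fit.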
# HT1080 IDH1KD tx = HT-1080 IDH1 knockdown cell toxicity (counter line) | HT-1080 IDH1 knockdown viability, ATP luminescence, 48 h | Potency, µM (highest dose often 46.1 µM), without a hit: at the top dose activity, negative = toxicity, usual class: cytotoxic | 360,000 compounds, 2% hits | AID 686971;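 also: 0% = DMSO wells and -100% = cell-free medium wells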
#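 % activity derives from luminescence (CellTiter-Glo), normalised to DMSO and no-cell wells. HT-1080-IDH1KD cells, 750/well, had 48 h compound exposure at 37 °C.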
# Numbers without * were called inactive; i = inactive; ? = inconclusive; nt = no result shown; ! = not active in a repeat; [ ] = remark or other dose. Only some compounds are listed: those with a hit (about 8% of all), similar ones and a draw of the others. Calls follow the shape of the dose curve; as a rule, active = well fitted curve in the direction sought with a large enough effect; inconclusive = small, poorly fitted or top-dose-only effect, or another doubt; inactive = no such curve, though single readings can be large; an effect the other way counts as inactive or inconclusive. Potency is read from the fitted curve at half-maximal effect.
SMILES,HT1080-NT tox,SW480 rereplic,KB-3-1 cytotox,MCF10A rereplic,KB-V1 MDR tox,HT1080 IDH1KD tx
COC(=O)CSC1=NS(=O)(=O)c2ccccc21,-0.8%,?,i,13µM*,i,?
CCOC(=O)c1sc(N/N=C/c2ccc(N(C)C)cc2)nc1C,-0.6%,?,?,?,i,11.3%
COc1cc(-c2noc(C)n2)cc(OC)c1OC,0.1%,-10.1%,i,0.3%,i,4.6%
Cc1ccc(NC(=O)Cn2c(=O)n(Cc3nc(C)no3)c(=O)c3cc4c(cc32)OCO4)c(C)c1,nt,nt,i,nt,i,nt
O=C(N/N=C/c1ccc[nH]1)c1ccc(O)cc1,17.4%,-2.8%,i,3.4%,i,10.5%
N#C/C(=C/c1ccc(N2CCOCC2)o1)c1nc2ccccc2[nH]1,-25.0%,-0.3%,i,18.1%,?,?
CCCCN1CC(c2nc3ccccc3n2CCCCOc2cccc(C)c2C)CC1=O (stereo not drawn),nt,nt,i,nt,18.4µM*,nt
COc1ccc(OC)c2c(/C=C/c3c[nH]c4ccccc34)ccnc12,nt,nt,4.11µM*,nt,?,nt
O=C(c1ccc(COc2ccc3c(c2)CCC3)o1)N1CCN(c2ccccc2)CC1,?,-3.6%,i,7.7%,?,-2.3%[9.24 µM]
O=C1N/C(=C/c2ccc(N3CCOCC3)o2)C(=O)N1c1cccc(Cl)c1,?,4.61µM*,?,?,i,?
CN1C[C@@H]2C(c3ccccc3)C3(c4ccc(C#N)cc4)CC2(C3)[C@H]1c1ccccc1 (stereo partly drawn),-7.5%,-18.3%,i,5.17µM*,i,0.1%
O=C(COc1ccccc1Br)NCCc1nc2ccccc2[nH]1,4.3%,-3.0%,i,-5.2%,14.6µM*!,7.2%
COc1ccc(SN=C2C(C)=CC(=O)C=C2C)cc1,-2.5%,?,i,25.9µM*,i,1.0%
COc1ccc(CC(N)c2csc(NC(=O)NCCc3ccccc3)n2)cc1 (stereo not drawn),?,nt,i,nt,i,?
CCN1C(=O)c2cccc3c(S(=O)(=O)NCc4ccco4)ccc1c23,-2.3%,?,i,11.6µM*,i,?
CCC1=NN(C(=O)c2cccc(Br)c2)C(O)(c2ccc(Br)cc2)C1 (stereo not drawn),?,24.4%,?,?,?,18.4µM*
CCOc1ccc(NC(=O)CN(C)C(=O)c2cc3c(s2)CCC3)cc1OCC,-1.7%,nt,i,nt,i,-8.4%
CC1(C)C(=O)Nc2ccccc2N1C(=O)COC(=O)Cc1ccc(Cl)c(Cl)c1,12.9%,0.7%,i,-8.5%,i,0.0%
O=C(NCCCc1ccccc1)c1cnc2n(c1=O)CCS2,0.6%,-8.3%,i,-7.2%,14.6µM*,-4.6%
O=S(=O)(c1ccc(Oc2ccc(F)c(Cl)c2)nc1)N1CCOCC1,-0.1%,-5.9%,i,-5.4%,23.1µM*,-3.8%
O=c1[nH]c(/C=C/c2ccccc2OC(F)F)nc2c1cnn2-c1ccccc1,18.4µM*,?,i,14.6µM*,i,?
CN(C)c1ccc(/C=C2\C=Cc3ccccc32)cc1Cl,nt,nt,i,nt,?,nt
Cc1noc(C)c1COc1cccc(C(=O)OCC(=O)N2CC(=O)Nc3ccccc32)c1,?,9.2µM*,1.46µM*,1.84µM*,?,1.84µM*
O=C(NCc1ccccc1)C(=O)NCC1COc2ccccc2O1 (stereo not drawn),16.4µM*,?,i,11.6µM*,5.17µM*,10.3µM*
NC(=O)C1CCN(c2nc(C3CC3)nc3c2nnn3Cc2ccccc2)CC1,?,-3.9%,i,-4.9%,i,-25.7%
SMILES,HT1080-NT tox,SW480 rereplic,KB-3-1 cytotox,MCF10A rereplic,KB-V1 MDR tox,HT1080 IDH1KD tx
COc1cc(C(CC(=O)NCc2ccccc2Cl)N2Cc3ccccc3C2=O)cc(OC)c1OC (stereo not drawn),nt,nt,i,nt,?,nt
COc1cc(S(=O)(=O)NCCc2c(C)[nH]c3ccccc23)c(C)cc1C,nt,nt,i,nt,?,nt
COc1ccc(C2c3ccc(O)cc3Oc3ncn(CCN4CCOCC4)c(=N)c32)cc1 (stereo not drawn),-11.1%,14.8%,i,0.7%,i,-3.9%
COc1cc2c(c(OC)c1OC)-c1ccc(NCc3ccccc3)c(=O)cc1C(NC(C)=O)CC2 (stereo not drawn),3.66µM*,nt,1.16µM*,nt,i,2.31µM*
CC1CN(c2ncnc3c2c(-c2ccccc2)cn3-c2ccc(F)cc2)CC(C)O1 (stereo not drawn),?,2.5%,i,?,?,?
O=C(N/N=C/C(Br)=C\c1ccccc1)c1ccc2nc[nH]c2c1,0.2%,?,?,23.1µM*,i,?
CC(C)Oc1ccc(C(=O)/C=C2/C(=O)Nc3ccccc32)cc1,?,?,?,?,i,?
O=C(N/N=C/c1ccccc1O)C1SCCCS1,?,?,?,2.1%,i,16.4µM*
CC(O)CNc1ncnc2nc[nH]c12 (stereo not drawn),24.6%,-23.4%,i,0.0%,i,14.4%
O=C(CNC(=O)c1cccs1)N/N=C/c1cccc(Cl)c1,8.1%,-2.7%,i,-55.4%,i,16.3%
CC(=O)c1ccc(NC(=O)NC2CCCc3ccccc32)cc1 (stereo not drawn),-10.8%,?,i,9.4%,i,-29.1%
COc1cc(-c2ccc3oc(-c4ccsc4)c(C#CC4(O)CCCCC4)c3c2)cc(OC)c1OC,-1.3%,?,i,18.4µM*,i,-15.8%
Cn1cc(/C=C(\C#N)C(=O)Nc2cccc([N+](=O)[O-])c2)c2ccccc21,14.3%,?,?,9.2µM*,i,15.7%
CCN(CC)c1ccc(C(=O)OCC(=O)Nc2cccc(S(=O)(=O)NC3=NCCCCC3)c2)cc1,2.2%,23.3%,?,?,20.6µM*,9.4%
CCOc1ccc(CCN2C(=S)N([C@@H](CC(C)C)CN3CCCC3CN3C(=S)NC[C@@H]3Cc3ccc(O)cc3)C[C@@H]2CC(C)C)cc1 (stereo partly drawn),-14.3%,-2.5%,?,14.2%,?,?
Nc1nc(-c2ccccc2)c(-c2ccccc2)o1,2.0%,-74.7%,i,-8.7%,i,12.2%
CC(C)c1ccc(/C=N/NC(=O)CN(c2cccc(Cl)c2Cl)S(C)(=O)=O)cc1,18.4µM*,?,?,?,?,20.6µM*
COC(=O)C1=CN(c2ccc(OC)cc2OC)C(N)=C(C#N)C1c1ccccc1F (stereo not drawn),1.46µM*,nt,1.46µM*,nt,?,0.731µM*
CC(=O)c1c(C)[nH]c(C(=O)N(C)CC(=O)Nc2ccc(Cl)c(C(F)(F)F)c2)c1C,-8.4%,1.1%,i,2.4%,i,3.5%
